In all, about 1,100 compounds were measured (“Wnt reporter firefly/Renilla luciferase ratio relative to plate median”: median about 1.1, highest 2% from about 1.6 on). Shown is part of a subset that was picked to be rich in the highest values.
System: HEK293T (UBE3A T485A transfected, BAR Wnt reporter)
Assay: Wnt reporter firefly/Renilla luciferase ratio relative to plate median (fold (linear ratio)); higher = more Wnt/beta-catenin reporter activation
Settings: 24 h
Summary of the method: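 Chemicals were robotically dosed at 0.01–100 uM for 24 h onto HEK293T cells, starting four hours after transfection with a BAR firefly luciferase Wnt reporter, TK-Renilla and an expression plasmid. The cells had been plated at 4500 cells/well in DMEM with 10% FBS at 37°C and 5% CO2. Following a Dual-Glo luciferase readout, the firefly/Renilla ratio served as the Wnt activity measure and raw Renilla as the cell health measure, both median-centred on each plate. Each value is the mean of four biological replicates.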

| Compound | Wnt reporter firefly/Renilla luciferase ratio (concentration: 0.1 uM) | Wnt reporter firefly/Renilla luciferase ratio (concentration: 1 uM) | Wnt reporter firefly/Renilla luciferase ratio (concentration: 10 uM) | Wnt reporter firefly/Renilla luciferase ratio (concentration: 100 uM) | Wnt reporter firefly/Renilla luciferase ratio (concentration: 0.01 uM) | Wnt reporter firefly/Renilla luciferase ratio (concentration: .1 uM) |
| --- | --- | --- | --- | --- | --- | --- |
| N#CSCSc1nc2ccccc2s1 [2-(Thiocyanomethylthio)benzothiazole] | 0.88 | 1.09 | 1.06 | – | 0.895 | – |
| O=C(OCCOCCOC(=O)c1ccccc1)c1ccccc1 [Diethylene glycol dibenzoate] | 1.08 | 1.16 | 1.34 | 1.44 | – | – |
| CCCCC(CC)COC(=O)CC(C(=O)OCC(CC)CCCC)S(=O)(=O)[O-].[Na+] (stereo not given) [Docusate sodium] | 0.824 | 1.14 | 0.946 | 0.789 | – | – |
| CC#C[C@]1(O)CC[C@H]2[C@@H]3CCC4=CC(=O)CCC4=C3[C@@H](c3ccc(N(C)C)cc3)C[C@@]21C [Mifepristone] | 0.957 | 0.893 | 0.624 | 0.0932 | – | – |
| CCCCc1ccc2c(n1)[C@@H](c1ccc(OC)cc1C[C@H](C)C(=O)[O-])[C@H](C(=O)[O-])[C@H]2c1ccc2c(c1)OCO2.[Na+].[Na+] | 1.37 | 1.08 | 1.18 | 0.429 | – | – |
| O=C([N-]S(=O)(=O)/C=C/c1ccccc1)c1ccc(F)cc1Cl.[Na+] | 1.15 | 1.07 | 0.657 | 0.3 | – | – |
| CCc1ccc(CCOc2ccc(CC3SC(=O)NC3=O)cc2)nc1.Cl (stereo not given) [Pioglitazone hydrochloride] | 0.94 | 0.896 | 0.903 | 1.1 | – | – |
| CC(C)C(=O)OCC(C)(C)C(OC(=O)C(C)C)C(C)C (stereo not given) [2,2,4-Trimethyl-1,3-pentanediol diisobutyrate] | 0.92 | 0.885 | 1.15 | 1.64 | – | – |
| CCOCCOCCOCCO [2-[2-(2-Ethoxyethoxy)ethoxy]ethanol] | 0.979 | 0.929 | 1.01 | 1.62 | – | – |
| O=C(c1ccc(O)cc1O)c1ccc(O)cc1O [2,2',4,4'-Tetrahydroxybenzophenone] | 1.29 | 1.33 | 1.49 | 0.463 | – | – |
| CCCCC(CC)C(=O)O (stereo not given) [2-Ethylhexanoic acid] | 0.925 | 1 | 1.4 | 1.2 | – | – |
| Oc1ccccc1 [Phenol] | 0.93 | 1.28 | 1.19 | 1.35 | – | – |
| CC[C@H](c1ccc(O)cc1)[C@@H](CC)c1ccc(O)cc1 [meso-Hexestrol] | 0.858 | 1.05 | 0.711 | 0.0535 | – | – |
| S=C([S-])NCCNC(=S)[S-].S=C([S-])NCCNC(=S)[S-].[Mn+2].[Zn+2] [Mancozeb] | 0.999 | 0.95 | 0.951 | – | 0.932 | – |
| CCCCCOC(C)=O [Pentyl acetate] | 1.22 | 0.968 | 1.4 | 1.61 | – | – |
| COc1ccc(CC(N)C(=O)NC2C(CO)OC(n3cnc4c(N(C)C)ncnc43)C2O)cc1 (stereo not given) [Puromycin] | 0.78 | 0.249 | – | – | 0.865 | – |
| CCC(C)c1ccccc1O (stereo not given) [2-(Butan-2-yl)phenol] | 1.19 | 0.977 | 0.947 | 1.14 | – | – |
| c1ccc2ccccc2c1 [Naphthalene] | 1.17 | 1.18 | 1.32 | 1.48 | – | – |
| CCCCCCC(C=O)=Cc1ccccc1 [2-Benzylideneoctanal] | 0.942 | 0.906 | 0.822 | 0.757 | – | – |
| Nc1ccc(C(=O)O)cc1 [4-Aminobenzoic acid] | 1.22 | 1.07 | 0.948 | 1.2 | – | – |
| Cc1cccc(C)c1O [2,6-Dimethylphenol] | 1.32 | 0.992 | 1.45 | 1.16 | – | – |

| Compound | Wnt reporter firefly/Renilla luciferase ratio (concentration: 0.1 uM) | Wnt reporter firefly/Renilla luciferase ratio (concentration: 1 uM) | Wnt reporter firefly/Renilla luciferase ratio (concentration: 10 uM) | Wnt reporter firefly/Renilla luciferase ratio (concentration: 100 uM) | Wnt reporter firefly/Renilla luciferase ratio (concentration: 0.01 uM) | Wnt reporter firefly/Renilla luciferase ratio (concentration: .1 uM) |
| --- | --- | --- | --- | --- | --- | --- |
| CCCCC(CC)COC(=O)CCCCC(=O)OCc1ccccc1 (stereo not given) [Benzyloctyl adipate] | 0.909 | 1.03 | 1.13 | 1.12 | – | – |
| Cc1ccc(N(C)C)cc1 [N,N,4-Trimethylaniline] | 1.08 | 1.2 | 1.06 | 0.933 | – | – |
| O=c1nc(-c2ccc(C(F)(F)F)cc2)[nH]c2c1CSCC2 | 0.688 | 0.648 | 0.664 | 0.578 | 0.923 | – |
| C=CCc1ccc(O)c(OC)c1 [Eugenol] | 1.02 | 1.13 | 1.19 | 1.55 | – | – |
| CCNc1ccccc1 [N-Ethylaniline] | 0.799 | 1.03 | 0.96 | 1.2 | – | – |
| CCCC(=O)O [Butanoic acid] | 1.31 | 1 | 1.12 | 1.62 | – | – |
| CC(C)COC(=O)CCCCC(=O)OCC(C)C [Diisobutyl adipate] | 1.11 | 1.15 | 1.28 | 1.44 | – | – |
| NC(=O)N/N=C/c1ccc([N+](=O)[O-])o1 [Nitrofurazone] | 1.22 | 1.02 | 0.506 | 0.32 | – | – |
| C#C[C@]1(O)CC[C@H]2[C@@H]3CCC4=CC(=O)CC[C@@H]4[C@H]3CC[C@@]21CC [Norgestrel] | 0.82 | 1.09 | 1.07 | 1.36 | – | – |
| CCCCCCCCCC(=O)O [Decanoic acid] | 1.43 | 1.04 | 1.39 | 0.794 | – | – |
| CC(C)CC(C=O)NC(=O)C(CC(C)C)NC(=O)C(CC(C)C)NC(=O)OCc1ccccc1 (stereo not given) | 0.85 | 2.61 | – | – | 0.993 | – |
| CC(C)c1cccc(C(C)C)c1NC(=O)[N-]S(=O)(=O)c1cc(C(C)(C)O)co1.[Na+] | 1.05 | 1.08 | 1.2 | 1.05 | – | – |
| NCCO [Ethanolamine] | – | 0.968 | 1.41 | 2.04 | – | 1.09 |
| CCCCCCCCCCCCCCOS(=O)(=O)[O-].[Na+] [Sodium myristyl sulfate] | 1.14 | 1.11 | 1.06 | 0.293 | – | – |
| OCC(CO)(CO)CO [Pentaerythritol] | 1.18 | 1.51 | 1.13 | 1.27 | – | – |
| CC(C)(C)c1ccc(O)c(C(C)(C)C)c1 [2,4-Di-tert-butylphenol] | 0.984 | 1.32 | 1.13 | 1.1 | – | – |
| CCO[Si](CCCNC(N)=O)(OCC)OCC [1-[3-(Triethoxysilyl)propyl]urea] | 1.11 | 0.853 | 1.36 | 1.66 | – | – |
| CC[C@]1(O)C[C@H]2C[N@](CCc3c([nH]c4ccccc34)[C@@](C(=O)OC)(c3cc4c(cc3OC)N(C=O)[C@H]3[C@@](O)(C(=O)OC)[C@H](OC(C)=O)[C@]5(CC)C=CCN6CC[C@]43[C@@H]65)C2)C1 [Vincristine] | – | – | 0.418 | – | 0.387 | – |
| N#C[C@@H]1CC(F)(F)CN1C(=O)CNC1CC2CCC(C1)N2c1ncccn1 (stereo not given in full) | 0.985 | 0.923 | 0.937 | 0.82 | – | – |
| O=C(OC[C@H]1O[C@@H](OC(=O)c2cc(O)c(O)c(OC(=O)c3cc(O)c(O)c(O)c3)c2)[C@H](OC(=O)c2cc(O)c(O)c(OC(=O)c3cc(O)c(O)c(O)c3)c2)[C@@H](OC(=O)c2cc(O)c(O)c(OC(=O)c3cc(O)c(O)c(O)c3)c2)[C@@H]1OC(=O)c1cc(O)c(O)c(OC(=O)c2cc(O)c(O)c(O)c2)c1)c1cc(O)c(O)c(OC(=O)c2cc(O)c(O)c(O)c2)c1 [Tannic acid] | 0.923 | 1.19 | 1.38 | – | – | – |

Source: the supplement of paper PMC9254222
